# Source: PubChem BioAssay AID434961 (Broad Institute, 2010)
# In all, about 7,700 compounds went through this assay and about 15 (0.2%) were called active. Another 6% or so got no clear call; they are omitted. For the sample, actives were picked, then their nearest neighbours and some compounds at random. A number with no mark means an inactive call.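 Rule for the calls: active = more than half of replicate wells with inhibition above about 18% (limit read from the data, passing the limit was not always enough); inconclusive = exactly half of replicate wells above that limit; inactive = fewer than half of replicates above it.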
# Molecular target: Regulator of chromosome condensation (Homo sapiens) + GTP-binding nuclear protein Ran (Homo sapiens) + Importin subunit beta-1 (Homo sapiens) (UniProt P18754+P62826+Q14974)
# Experiment: inhibitors of Ran–importin-beta complex formation, primary screen, biochemical, CFP-Ran/YFP-importin-beta FRET, RCC1, cell-free (AID 434961);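 note: 0% = DMSO wells and 100% inhibition = RanGDP control wells on each plate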
# Details: hits give high values, concentration not given here
row,SMILES,inhibition
1,C[C@H](CO)N1C[C@H](C)[C@@H](CN(C)S(=O)(=O)c2ccccc2)Oc2ccc(NC(=O)NC3CCCCC3)cc2C1=O,3.44%
2,CC(C)NC(=O)N(C)C[C@@H]1Oc2c(NS(=O)(=O)c3ccccc3)cccc2C(=O)N([C@H](C)CO)C[C@H]1C,4.93%
3,COc1ccc(CN(C)C[C@@H]2Oc3c(NS(=O)(=O)c4cn(C)cn4)cccc3C(=O)N([C@H](C)CO)C[C@@H]2C)cc1,-1.87%
4,C[C@@H]1CCCCO[C@@H](CN(C)S(=O)(=O)c2ccccc2)[C@@H](C)CN([C@@H](C)CO)C(=O)c2cc(NS(C)(=O)=O)ccc2O1,1.15%
5,C[C@@H]1CN([C@H](C)CO)C(=O)Cc2cc(NC(=O)Nc3ccccc3)ccc2O[C@@H]1CN(C)C(=O)Nc1ccc(C(F)(F)F)cc1,-1.14%
6,C[C@@H]1CN([C@H](C)CO)C(=O)Cc2cc(NC(=O)Nc3ccccc3)ccc2O[C@H]1CN(C)CC1CC1,-1.7%
7,Cc1noc(C)c1NC(=O)N(C)C[C@H]1Oc2ccc(NC(=O)Cc3ccccc3)cc2C(=O)N([C@H](C)CO)C[C@H]1C,4.11%
8,C[C@@H]1CN([C@H](C)CO)C(=O)c2cc(NS(=O)(=O)c3cn(C)cn3)ccc2O[C@H]1CN(C)C(=O)Nc1ccc2c(c1)OCO2,0.416%
9,C[C@@H]1CN([C@H](C)CO)C(=O)Cc2cc(NC(=O)Nc3ccc4c(c3)OCO4)ccc2O[C@@H]1CN(C)CC1CC1,24.2% (active)
10,C[C@H](CO)N1C[C@H](C)[C@@H](CN(C)C(=O)Nc2cccc3ccccc23)Oc2ccc(NC(=O)NC3CCCCC3)cc2CC1=O,-2.7%
11,C[C@@H]1CN([C@@H](C)CO)C(=O)c2cccc(NC(=O)c3ccncc3)c2O[C@H]1CN(C)S(=O)(=O)c1cccs1,0.118%
12,C[C@H]1CN([C@@H](C)CO)C(=O)c2cccc(NS(=O)(=O)c3cn(C)cn3)c2O[C@H]1CN(C)C,31% (active)
13,COC(=O)N(C)C[C@H]1OCc2cn(nn2)CCCC(=O)N([C@@H](C)CO)C[C@H]1C,18.2% (active)
14,C[C@H](CO)N1C[C@H](C)[C@H](CN(C)CC2CC2)Oc2c(NC(=O)c3ccc(-c4nccs4)cc3)cccc2C1=O,-0.371%
15,C[C@H]1CN([C@@H](C)CO)C(=O)Cc2cc(NC(=O)C3CC3)ccc2O[C@H]1CN(C)Cc1ccc(Cl)c(Cl)c1,7.64%
16,Cc1noc(C)c1NC(=O)N(C)C[C@@H]1Oc2ccc(NS(=O)(=O)c3cccs3)cc2C(=O)N([C@H](C)CO)C[C@@H]1C,-1.63%
17,C[C@@H]1CN([C@H](C)CO)C(=O)Cc2cc(NC(=O)Cc3ccccc3)ccc2O[C@@H]1CN(C)S(=O)(=O)c1cccs1,-2.73%
18,CC(C)NC(=O)Nc1ccc2c(c1)C(=O)N([C@@H](C)CO)C[C@@H](C)[C@@H](CN(C)C)OCCCC[C@H](C)O2,-4.5%
19,C[C@H]1CN([C@@H](C)CO)C(=O)c2cccc(NS(=O)(=O)c3cn(C)cn3)c2O[C@@H]1CN(C)CC1CC1,-0.875%

row,SMILES,inhibition
1,COc1ccc(CN(C)C[C@H]2Oc3ccc(NC(=O)Nc4ccc(C(F)(F)F)cc4)cc3C(=O)N([C@@H](C)CO)C[C@H]2C)cc1,31.1% (active)
2,C[C@H](CO)N1C[C@H](C)[C@@H](CN(C)C(=O)Nc2ccc3c(c2)OCO3)Oc2ccc(N(C)C)cc2C1=O,-2.04%
3,Cc1ccc(S(=O)(=O)Nc2ccc3c(c2)CC(=O)N([C@H](C)CO)C[C@H](C)[C@@H](CN(C)Cc2ccncc2)O3)cc1,0.0587%
4,C[C@@H]1CCCCO[C@@H](CN(C)C(=O)CCCN(C)C)[C@H](C)CN([C@@H](C)CO)C(=O)c2cc(N(C)C)ccc2O1,1.1%
5,C[C@@H]1CCCCO[C@H](CN(C)C(=O)CCCN(C)C)[C@@H](C)CN([C@H](C)CO)C(=O)c2cc(NS(=O)(=O)c3cccs3)ccc2O1,-2.86%
6,C[C@@H]1CN([C@H](C)CO)C(=O)c2cc(NC(=O)Nc3ccccc3)ccc2O[C@@H](C)CCCCO[C@H]1CN(C)S(=O)(=O)c1ccc(F)cc1,4.18%
7,Cc1noc(C)c1NC(=O)N(C)C[C@@H]1Oc2c(NS(C)(=O)=O)cccc2C(=O)N([C@H](C)CO)C[C@H]1C,-0.0899%
8,CC(C)NC(=O)N(C)C[C@@H]1OCCCC[C@H](C)Oc2ccc(NC(=O)CCC(F)(F)F)cc2C(=O)N([C@@H](C)CO)C[C@H]1C,-1.88%
9,C[C@@H]1CN([C@H](C)CO)C(=O)CCCn2cc(nn2)CO[C@H]1CN(C)C(=O)Nc1cccc2ccccc12,-3.4%
10,C[C@@H]1CN([C@H](C)CO)C(=O)CCCn2cc(nn2)CO[C@@H]1CN(C)C(=O)Nc1ccc(N2CCCCC2)cc1,10.6%
11,CNC[C@H]1Oc2ccc(NC(=O)Cc3ccccc3)cc2C(=O)N([C@H](C)CO)C[C@@H]1C,-10.8%
12,Cc1noc(C)c1NC(=O)N(C)C[C@@H]1Oc2ccc(N(C)C)cc2CC(=O)N([C@H](C)CO)C[C@H]1C,24.7% (active)
13,Cc1cc(C(=O)Nc2cccc3c2O[C@@H](CN(C)CC2CC2)[C@@H](C)CN([C@@H](C)CO)C3=O)n(C)n1,-1.14%
14,C[C@@H]1CCCCO[C@H](CN(C)C)[C@@H](C)CN([C@H](C)CO)C(=O)c2cc(NC(=O)Nc3ccc(F)cc3)ccc2O1,3.67%
15,C[C@@H]1CN([C@H](C)CO)C(=O)Cc2cc(NS(=O)(=O)c3cn(C)cn3)ccc2O[C@H]1CN(C)CC1CC1,1.45%
16,Cc1noc(C)c1NC(=O)Nc1ccc2c(c1)C(=O)N([C@H](C)CO)C[C@@H](C)[C@@H](CN(C)C(=O)Nc1c(C)noc1C)OCCCC[C@@H](C)O2,20.4% (active)
17,C[C@@H]1CCCCO[C@H](CN(C)C(=O)Nc2ccccc2)[C@@H](C)CN([C@H](C)CO)C(=O)c2cc(NC(=O)Cc3ccccc3)ccc2O1,0.496%
18,C[C@@H]1CN([C@@H](C)CO)C(=O)c2cc(NS(C)(=O)=O)ccc2O[C@@H](C)CCCCO[C@H]1CN(C)C(=O)Cc1ccccc1,20.6% (active)
19,C[C@@H]1CCCCO[C@H](CN(C)Cc2ccc3c(c2)OCO3)[C@@H](C)CN([C@H](C)CO)C(=O)c2cc(NC(=O)CCCN(C)C)ccc2O1,20.5% (active)

row,SMILES,inhibition
1,C[C@@H]1CN([C@H](C)CO)C(=O)Cc2cc(N(C)C)ccc2O[C@H]1CN(C)Cc1ccc(C(F)(F)F)cc1,-0.721%
2,C[C@@H]1CN([C@@H](C)CO)C(=O)Cc2cc(NC(=O)Nc3ccc(C(F)(F)F)cc3)ccc2O[C@@H]1CN(C)C(=O)NC1CCCCC1,1.62%
3,C[C@H](CO)N1C[C@H](C)[C@H](CN(C)CC2CC2)Oc2ccc(NC(=O)Nc3ccc4c(c3)OCO4)cc2CC1=O,-0.0887%
4,C[C@H](CO)N1C[C@H](C)[C@@H](CN(C)Cc2ccc(Cl)c(Cl)c2)Oc2c(NS(=O)(=O)c3cccs3)cccc2C1=O,3.33%
5,C[C@@H]1CCCCO[C@H](CN(C)C(=O)Nc2ccccc2)[C@@H](C)CN([C@@H](C)CO)C(=O)c2cc(NC(=O)CCCN(C)C)ccc2O1,-3.05%
6,C[C@H](CO)N1C[C@H](C)[C@H](CN(C)S(=O)(=O)c2cccs2)Oc2c(NC(=O)Nc3ccc(C(F)(F)F)cc3)cccc2C1=O,3.84%
7,C[C@H]1CN([C@@H](C)CO)C(=O)c2cccc(NS(=O)(=O)c3cn(C)cn3)c2O[C@@H]1CN(C)C,0.914%
8,C[C@H](CO)N1C[C@H](C)[C@@H](CN(C)S(=O)(=O)c2cccs2)Oc2ccc(NC(=O)Cc3ccccc3)cc2CC1=O,19.8% (active)
9,C[C@@H]1CN([C@H](C)CO)C(=O)c2cccc(NC(=O)c3ccc(-c4nccs4)cc3)c2O[C@@H]1CN(C)CC1CC1,29.6% (active)
10,C[C@H](CO)N1C[C@H](C)[C@H](CN(C)C(=O)CCCN(C)C)OCCCC[C@H](C)Oc2ccc(NC(=O)Nc3cccc4ccccc34)cc2C1=O,2.28%
11,C[C@@H]1CN([C@H](C)CO)C(=O)c2cccc(NC(=O)c3ccc(-c4nccs4)cc3)c2O[C@@H]1CN(C)C(=O)Nc1ccccc1,-1.55%
12,C[C@H]1CCCCO[C@@H](CN(C)C(=O)Cc2ccccc2)[C@@H](C)CN([C@@H](C)CO)C(=O)c2cc(NS(C)(=O)=O)ccc2O1,3.79%
13,COc1ccc(S(=O)(=O)Nc2cccc3c2O[C@H](CN(C)Cc2ccc4c(c2)OCO4)[C@@H](C)CN([C@@H](C)CO)C3=O)cc1,1.75%
14,COc1ccc(CN(C)C[C@H]2Oc3c(NC(=O)Nc4c(C)noc4C)cccc3C(=O)N([C@H](C)CO)C[C@@H]2C)cc1,0.675%
15,CNC[C@@H]1Oc2ccc(NC(=O)Nc3ccc4c(c3)OCO4)cc2CC(=O)N([C@@H](C)CO)C[C@@H]1C,-0.999%
16,C[C@H]1CN([C@@H](C)CO)C(=O)c2cccc(NC(=O)c3ccc(-c4nccs4)cc3)c2O[C@@H]1CN(C)C(=O)Nc1ccccc1,0.856%
17,C[C@H](CO)N1C[C@H](C)[C@@H](CN(C)Cc2ccncc2)Oc2c(NS(C)(=O)=O)cccc2C1=O,29.9% (active)
18,C[C@@H]1CCCCO[C@H](CN(C)Cc2ccncc2)[C@H](C)CN([C@H](C)CO)C(=O)c2cc(NC(=O)c3ccncc3)ccc2O1,-0.929%
19,C[C@H](CO)N1C[C@H](C)[C@H](CN(C)C(=O)Nc2ccccc2)Oc2c(NC(=O)c3ccc(-c4nccs4)cc3)cccc2C1=O,-2.67%
